PMC10812921, “Transcriptional Coactivator BOB1 (OBF1, OCA-B) Modulates the Specificity of DNA Recognition by the POU-Domain Factors OCT1 and OCT2 in a Monomeric Configuration”

Columns and labels:
POU1 (OCT1 POU domain) = POU1 (OCT1 POU domain) (human, UniProt P14859 260-458); test: EMSA-SELEX-seq; no BOB1; 20 mM Tris-HCl pH 7.6, 140 mM NaCl, 10% glycerol, 0.5 mM EDTA, 0.05% Triton X-100, 0.1 mg/mL BSA, 0.1 mg/mL poly(dI-dC), 5 mM DTT, room temperature, 20 min; high values mean tight binding; conditions: protein: recombinant; dsDNA, one strand shown
Chain of POU1 (OCT1 POU domain) (P14859 260-458): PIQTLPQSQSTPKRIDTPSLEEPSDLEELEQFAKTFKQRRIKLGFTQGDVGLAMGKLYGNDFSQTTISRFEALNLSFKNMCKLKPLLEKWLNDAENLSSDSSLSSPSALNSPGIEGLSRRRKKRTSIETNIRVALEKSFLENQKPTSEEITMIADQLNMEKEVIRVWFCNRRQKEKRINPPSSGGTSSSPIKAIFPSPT
How it was run: (§1)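 After expression in E. coli BL21, tagged POU-domain proteins were purified under denaturing conditions and then renatured. Each binding reaction held 30 ng protein and 300 ng of a PCR-amplified double-stranded random 35-nt library in 20 μL Tris–HCl pH 7.6 binding buffer, with or without 28 ng coactivator protein, for 20 min at RT. Bands holding complexes were cut from native 6% PAGE, eluted and PCR-amplified across four rounds, and the output was Illumina-sequenced. The value given for binding preference is the share, in percent, of sequenced 8-mers fitting a motif pattern.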

POU2 (OCT2 POU domain) = biological target: T1, POU2 (OCT2 POU domain) (human, UniProt P09086 175-386); test: as above; conditions: protein: recombinant; dsDNA, one strand shown
T1 sequence: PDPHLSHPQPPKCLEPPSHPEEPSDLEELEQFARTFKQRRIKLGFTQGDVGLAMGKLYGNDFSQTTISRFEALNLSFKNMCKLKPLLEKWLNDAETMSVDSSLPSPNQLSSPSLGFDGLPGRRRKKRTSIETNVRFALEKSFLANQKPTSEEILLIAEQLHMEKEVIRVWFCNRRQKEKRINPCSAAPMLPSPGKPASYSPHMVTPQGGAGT
How it was run: as §1

[1] = biological target: POU1 (OCT1 POU domain);BOB1 (OBF1, OCA-B) (human;human, UniProt P14859;Q16633 260-458;1-256, |); test: EMSA-SELEX-seq; with BOB1 (ternary complex band); 20 mM Tris-HCl pH 7.6, 140 mM NaCl, 10% glycerol, 0.5 mM EDTA, 0.05% Triton X-100, 0.1 mg/mL BSA, 0.1 mg/mL poly(dI-dC), 5 mM DTT, room temperature, 20 min; high values mean tight binding; conditions: protein: recombinant;recombinant; copies: 1;1; dsDNA, one strand shown
How it was run: as §1

[2] = biological target: T2, POU2 (OCT2 POU domain);BOB1 (OBF1, OCA-B) (human;human, UniProt P09086;Q16633 175-386;1-256, |); test: as above; conditions: protein: recombinant;recombinant; copies: 1;1; dsDNA, one strand shown
T2 sequence 1: T1 sequence
T2 sequence 2: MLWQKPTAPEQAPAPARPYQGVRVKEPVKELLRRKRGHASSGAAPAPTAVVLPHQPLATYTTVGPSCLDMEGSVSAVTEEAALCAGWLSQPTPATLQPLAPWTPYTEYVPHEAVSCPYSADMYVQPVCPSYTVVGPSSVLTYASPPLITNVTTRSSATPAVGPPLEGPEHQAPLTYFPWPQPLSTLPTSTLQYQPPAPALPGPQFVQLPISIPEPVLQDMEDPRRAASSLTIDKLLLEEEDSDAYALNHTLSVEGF
How it was run: as §1

Sequence | binding signal (POU1 (OCT1 POU domain)) | binding signal (POU2 (OCT2 POU domain)) | binding signal [1] | binding signal [2]
AATGGAAT | 0.138 % of ANNNNAAN 8-mers | 0.212 % of ANNNNAAN 8-mers | 0.125 % of ANNNNAAN 8-mers | 0.147 % of ANNNNAAN 8-mers
ACTGCAAG | 0.0133 % of ANNNNAAN 8-mers | 0.0144 % of ANNNNAAN 8-mers | 0.016 % of ANNNNAAN 8-mers | 0.0107 % of ANNNNAAN 8-mers
AGGTCAAT | 0.0557 % of ANNNNAAN 8-mers | 0.0662 % of ANNNNAAN 8-mers | 0.0437 % of ANNNNAAN 8-mers | 0.0636 % of ANNNNAAN 8-mers
ATAACAAC | 0.0252 % of ANNNNAAN 8-mers | 0.0391 % of ANNNNAAN 8-mers | 0.0222 % of ANNNNAAN 8-mers | 0.0347 % of ANNNNAAN 8-mers
AAACAAAG | 0.114 % of ANNNNAAN 8-mers | 0.0742 % of ANNNNAAN 8-mers | 0.165 % of ANNNNAAN 8-mers | 0.0892 % of ANNNNAAN 8-mers
AAGAAAAG | 0.0732 % of ANNNNAAN 8-mers | 0.0633 % of ANNNNAAN 8-mers | 0.0905 % of ANNNNAAN 8-mers | 0.0652 % of ANNNNAAN 8-mers
AAAAGAAT | 0.0858 % of ANNNNAAN 8-mers | 0.088 % of ANNNNAAN 8-mers | 0.0937 % of ANNNNAAN 8-mers | 0.0817 % of ANNNNAAN 8-mers
AGTAAAAA | 0.0911 % of ANNNNAAN 8-mers | 0.0679 % of ANNNNAAN 8-mers | 0.103 % of ANNNNAAN 8-mers | 0.0578 % of ANNNNAAN 8-mers
AGGCGAAA | 0.0389 % of ANNNNAAN 8-mers | 0.0357 % of ANNNNAAN 8-mers | 0.0386 % of ANNNNAAN 8-mers | 0.0363 % of ANNNNAAN 8-mers
AAGAAAAA | 0.0934 % of ANNNNAAN 8-mers | 0.0921 % of ANNNNAAN 8-mers | 0.105 % of ANNNNAAN 8-mers | 0.0669 % of ANNNNAAN 8-mers
ATGAAAAC | 0.0717 % of ANNNNAAN 8-mers | 0.0604 % of ANNNNAAN 8-mers | 0.0956 % of ANNNNAAN 8-mers | 0.0586 % of ANNNNAAN 8-mers
AAACTAAG | 0.0484 % of ANNNNAAN 8-mers | 0.0478 % of ANNNNAAN 8-mers | 0.0636 % of ANNNNAAN 8-mers | 0.052 % of ANNNNAAN 8-mers
ACGCTAAG | 0.0202 % of ANNNNAAN 8-mers | 0.0167 % of ANNNNAAN 8-mers | 0.0242 % of ANNNNAAN 8-mers | 0.0231 % of ANNNNAAN 8-mers
ACTACAAA | 0.0214 % of ANNNNAAN 8-mers | 0.0391 % of ANNNNAAN 8-mers | 0.0285 % of ANNNNAAN 8-mers | 0.0256 % of ANNNNAAN 8-mers
AACTAAAT | 0.0778 % of ANNNNAAN 8-mers | 0.0811 % of ANNNNAAN 8-mers | 0.0667 % of ANNNNAAN 8-mers | 0.0594 % of ANNNNAAN 8-mers
ATAATAAG | 0.182 % of ANNNNAAN 8-mers | 0.258 % of ANNNNAAN 8-mers | 0.094 % of ANNNNAAN 8-mers | 0.126 % of ANNNNAAN 8-mers
AGGTGAAG | 0.04 % of ANNNNAAN 8-mers | 0.0386 % of ANNNNAAN 8-mers | 0.0339 % of ANNNNAAN 8-mers | 0.0471 % of ANNNNAAN 8-mers
AAGATAAA | 0.0622 % of ANNNNAAN 8-mers | 0.0662 % of ANNNNAAN 8-mers | 0.0585 % of ANNNNAAN 8-mers | 0.0405 % of ANNNNAAN 8-mers
ATCCAAAG | 0.0427 % of ANNNNAAN 8-mers | 0.0397 % of ANNNNAAN 8-mers | 0.0566 % of ANNNNAAN 8-mers | 0.0446 % of ANNNNAAN 8-mers
AGCTGAAT | 0.0561 % of ANNNNAAN 8-mers | 0.0725 % of ANNNNAAN 8-mers | 0.0492 % of ANNNNAAN 8-mers | 0.0471 % of ANNNNAAN 8-mers
ACATCAAT | 0.0435 % of ANNNNAAN 8-mers | 0.057 % of ANNNNAAN 8-mers | 0.0367 % of ANNNNAAN 8-mers | 0.0338 % of ANNNNAAN 8-mers
ACGGGAAG | 0.0332 % of ANNNNAAN 8-mers | 0.0339 % of ANNNNAAN 8-mers | 0.0254 % of ANNNNAAN 8-mers | 0.0347 % of ANNNNAAN 8-mers
ATACGAAG | 0.0481 % of ANNNNAAN 8-mers | 0.0552 % of ANNNNAAN 8-mers | 0.0574 % of ANNNNAAN 8-mers | 0.0388 % of ANNNNAAN 8-mers
ATCTGAAC | 0.0275 % of ANNNNAAN 8-mers | 0.0265 % of ANNNNAAN 8-mers | 0.0258 % of ANNNNAAN 8-mers | 0.0429 % of ANNNNAAN 8-mers
AAAGTAAG | 0.0641 % of ANNNNAAN 8-mers | 0.0685 % of ANNNNAAN 8-mers | 0.0851 % of ANNNNAAN 8-mers | 0.0834 % of ANNNNAAN 8-mers
ACCCAAAT | 0.0477 % of ANNNNAAN 8-mers | 0.0391 % of ANNNNAAN 8-mers | 0.0753 % of ANNNNAAN 8-mers | 0.0355 % of ANNNNAAN 8-mers
ATGTCAAA | 0.0744 % of ANNNNAAN 8-mers | 0.0673 % of ANNNNAAN 8-mers | 0.0745 % of ANNNNAAN 8-mers | 0.0652 % of ANNNNAAN 8-mers
AAACAAAA | 0.156 % of ANNNNAAN 8-mers | 0.115 % of ANNNNAAN 8-mers | 0.256 % of ANNNNAAN 8-mers | 0.14 % of ANNNNAAN 8-mers
AACGTAAA | 0.0816 % of ANNNNAAN 8-mers | 0.0639 % of ANNNNAAN 8-mers | 0.0843 % of ANNNNAAN 8-mers | 0.0578 % of ANNNNAAN 8-mers
AGCGAAAA | 0.0389 % of ANNNNAAN 8-mers | 0.0386 % of ANNNNAAN 8-mers | 0.0418 % of ANNNNAAN 8-mers | 0.033 % of ANNNNAAN 8-mers
